Experimental data: PubChem BioAssay (NCI)
Values joined by “and” are separate entries in the source; they are usually repeats but may differ in a detail not shown here. Identical values can stand only once. This is part of a sample that, as a whole, favours compounds with a hit. Of some 79,000 tested, about 15% had one in any assay. Some structures have more than one record in an assay (separate samples or runs), and their calls can disagree. Active and inactive are the calls of the source. Cut-off read from the data, not from the text of the source: active = growth inhibition above about 70%; inactive = the rest.

Assays:
[1] = NCI Yeast Anticancer Drug Screen. Data for the rad50 strain (AID 155);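 note: 0% = growth of vehicle-only cultures of the same strain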; settings: S. cerevisiae rad50 strain growth inhibition, stronger effect = higher value
Method in brief: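 Growth of the mutant yeast was measured after compound exposure and referenced to vehicle-treated cultures.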

[2] = NCI Yeast Anticancer Drug Screen. Data for the mec2-1 strain (AID 157); settings: S. cerevisiae mec2-1 strain, stronger effect = higher value
Method in brief: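 Strain: mec2-1 (DNA repair/cell cycle alteration). Compound exposure, then growth measured; inhibition expressed relative to vehicle.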

[3] = NCI Yeast Anticancer Drug Screen. Data for the sgs1 mgt1 strain (AID 161);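 note: 0% = growth of cultures given vehicle only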; settings: S. cerevisiae sgs1 mgt1 strain, stronger effect = higher value
Method in brief: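 Test agents were incubated with a DNA-repair-mutant yeast strain. Growth was then read and compared against vehicle-treated controls.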

[4] = NCI Yeast Anticancer Drug Screen. Data for the cln2 rad14 strain (AID 165);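 note: 0% = growth equal to vehicle treated cultures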; settings: S. cerevisiae cln2 rad14 strain, stronger effect = higher value
Method in brief: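 Compounds are applied to the cln2 rad14 yeast strain, and growth is then compared with that of vehicle-treated cultures to give inhibition.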

[5] = NCI Yeast Anticancer Drug Screen. Data for the bub3 strain (AID 167); settings: S. cerevisiae bub3 mutant strain, stronger effect = higher value
Method in brief: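 Whole-cell yeast assay. The mutant strain was incubated with compounds, and growth inhibition was determined by comparison with vehicle-treated cells.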

[6] = NCI Yeast Anticancer Drug Screen. Data for the mlh1 rad18 strain (AID 175); settings: S. cerevisiae mlh1 rad18 strain growth inhibition, stronger effect = higher value
Method in brief: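 Read-out is yeast growth inhibition, calculated against vehicle-only controls. The compound was applied to a strain engineered with DNA damage repair alterations.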

[7] = at 5.0 µM (retest, dose inferred, filed as 0.5)
[8] = at 50.0 µM (retest, dose inferred, filed as 5.0)

Measured: growth inhibition

O=Cc1cc([N+](=O)[O-])cc(CCl)c1O
inactive: [1]; [7] -119% | [1]; [8] 26% | [1]; at 50.0 µM 20.7% | [2]; [7] -52% | [2]; [8] -31% | [2]; at 50.0 µM 13.2% | [3]; [7] -59% | [3]; [8] -8% | [3]; at 50.0 µM 15.2% | [4]; [7] -58% | [4]; [8] -17% | [4]; at 50.0 µM 20.1% | [5]; [7] -71% | [5]; [8] -32% | [5]; at 50.0 µM -6.45% | [6]; [7] -123% | [6]; [8] -28% | [6]; at 50.0 µM 27.9%

N#CC1(C2SCCS2=O)C2=C(C(=O)c3ccccc3C2=O)N2CCCC21 (configuration not stated)
active: [1]; at 50.0 µM 76.8% | [2]; at 50.0 µM 77.2% | [3]; at 50.0 µM 83.8% | [5]; [8] 80% | [5]; at 50.0 µM 70.2% | [6]; at 50.0 µM 89.9%
inactive: [1]; [7] 17% | [1]; [8] 56% | [2]; [7] 14% | [2]; [8] 49% | [3]; [7] 23% | [3]; [8] 67% | [4]; [7] 14% | [4]; [8] 40% | [4]; at 50.0 µM 43.2% | [5]; [7] 33% | [6]; [7] 17% | [6]; [8] 67%

COC(=O)c1ccc(O)c(OC)c1
inactive: [1]; [7] -1% | [1]; [8] -5% | [1]; at 50.0 µM -25.2% | [2]; [7] 1% | [2]; [8] -3% | [2]; at 50.0 µM -2.35% | [3]; [7] 0% | [3]; [8] -1% | [3]; at 50.0 µM -8.9% | [4]; [7] -2% | [4]; [8] 2% | [4]; at 50.0 µM 28.1% | [5]; [7] 12% | [5]; [8] 27% | [5]; at 50.0 µM 12.8% | [6]; [7] -4% | [6]; [8] -3% | [6]; at 50.0 µM 9.5%

CC(=O)OCC(OC(C)=O)C(OC(C)=O)C(OC(C)=O)C(OC(C)=O)C(/C=N/Nc1ccccc1)=N/Nc1ccccc1 (configuration not stated)
93% (active) and -1% (inactive): [6]; [8]
94.8% (active) and 57.6% (inactive): [1]; at 50.0 µM
90% (active) and 4% (inactive): [1]; [8]
86% (active) and 1% (inactive): [4]; [8]
87% (active) and -12% (inactive): [5]; [8]
95.2% (active) and 40.5% (inactive): [6]; at 50.0 µM
inactive: [1]; [7] 21% and -14% | [2]; [7] 4% and 1% | [2]; [8] 68% and -7% | [2]; at 50.0 µM 48.1% and 4.7% | [3]; [7] -12% and -18% | [3]; [8] 50% and 9% | [3]; at 50.0 µM 47.8% and 6.1% | [4]; [7] 23% and 0% | [4]; at 50.0 µM 44.4% and 29.6% | [5]; [7] 7% and -3% | [6]; [7] 26% and -3%
86.3% (active) and 18.7% (inactive): [5]; at 50.0 µM

O=Cc1cc(Br)ccc1O
active: [1]; [8] 97% and 85% | [1]; at 50.0 µM 88.7% and 95.2% | [2]; [8] 73% and 77% | [2]; at 50.0 µM 92.5% and 98% | [3]; at 50.0 µM 95.9% and 96.3% | [5]; [8] 97% and 88% | [5]; at 50.0 µM 91.7% and 97.5% | [6]; [8] 94% and 93% | [6]; at 50.0 µM 97% and 99%
73% (active) and 68% (inactive): [3]; [8]
inactive: [1]; [7] 21% and 9% | [2]; [7] 7% and 4% | [3]; [7] 10% and 4% | [4]; [7] 8% and -3% | [4]; [8] 61% and 30% | [4]; at 50.0 µM 48.2% and 69% | [5]; [7] 6% and -4% | [6]; [7] 17% and 11%

C1=C(c2ccccc2)N(CCc2ccccc2)C(c2ccccc2)=CN1Cc1ccccc1
active: [1]; [8] 95% | [1]; at 50.0 µM 98.4% | [2]; [8] 97% | [2]; at 50.0 µM 98.5% | [3]; [8] 97% | [3]; at 50.0 µM 98.6% | [4]; [8] 96% | [4]; at 50.0 µM 98.5% | [5]; [8] 95% | [5]; at 50.0 µM 98.2% | [6]; [8] 97% | [6]; at 50.0 µM 98.7%
inactive: [1]; [7] -7% | [2]; [7] 1% | [3]; [7] 7% | [4]; [7] 2% | [5]; [7] 9% | [6]; [7] -4%

Nc1nc(Cl)cc(NCCCCCCCCCCNc2cc(Cl)nc(N)n2)n1
active: [1]; [8] 96% | [2]; [8] 100% | [3]; [8] 100% | [4]; [8] 99% | [5]; [8] 99% | [6]; [8] 99%
inactive: [1]; [7] -4% | [1]; at 50.0 µM 28.9% | [2]; [7] 3% | [2]; at 50.0 µM 19.1% | [3]; [7] -1% | [3]; at 50.0 µM 0.05% | [4]; [7] 10% | [4]; at 50.0 µM 52.1% | [5]; [7] -7% | [5]; at 50.0 µM 18.8% | [6]; [7] 14% | [6]; at 50.0 µM 33%

COC(=O)C1c2cc3c(cc2C(OC2OC(C)C(OC)C(C)(OC)C2OC)CC1(C)O)C(=O)c1c(O)cc2c(c1C3=O)OC1OC2(C)C(O)C([N+](C)(C)[O-])C1O (configuration not stated)
active: [1]; at 50.0 µM 70.4% | [5]; at 50.0 µM 74.8%
inactive: [1]; [7] 7% | [1]; [8] 65% | [2]; [7] 3% | [2]; [8] 8% | [2]; at 50.0 µM 61.4% | [3]; [7] -2% | [3]; [8] 27% | [3]; at 50.0 µM 65.8% | [4]; [7] 24% | [4]; [8] 39% | [4]; at 50.0 µM 47.6% | [5]; [7] -10% | [5]; [8] 31% | [6]; [7] -8% | [6]; [8] 57% | [6]; at 50.0 µM 54.5%

CCSSc1ccccc1C(=O)NC(CC)CO (configuration not stated)
inactive: [1]; [7] 1% | [1]; [8] 59% | [2]; [7] 15% | [2]; [8] 69% | [2]; at 50.0 µM 20.8% | [3]; [7] 20% | [4]; [7] 0% | [4]; [8] 12% | [4]; at 50.0 µM 19.4% | [5]; [7] -10% | [5]; [8] 62% | [5]; at 50.0 µM 65.5% | [6]; [7] 3% | [6]; at 50.0 µM 65.5%
active: [1]; at 50.0 µM 73.5% | [3]; [8] 71% | [3]; at 50.0 µM 94.3% | [6]; [8] 73%

CCN(CC)CCC(=O)/C=C/c1ccccc1
inactive: [1]; [7] 31% | [2]; [7] 27% | [3]; [7] 60% | [4]; [7] 42% | [5]; [7] 58% | [6]; [7] 32%
99.3% (active) and 36% (inactive): [6]; at 50.0 µM
99.3% (active) and 6.75% (inactive): [4]; at 50.0 µM
99.5% (active) and 49.5% (inactive): [5]; at 50.0 µM
99.6% (active) and 56.1% (inactive): [2]; at 50.0 µM
active: [1]; [8] 95% | [2]; [8] 100% | [3]; [8] 100% | [4]; [8] 97% | [5]; [8] 99% | [6]; [8] 99%
99.5% (active) and 28.6% (inactive): [3]; at 50.0 µM
99.3% (active) and 29.2% (inactive): [1]; at 50.0 µM

OCC(O)C(O)C(O)C(/C=N/Nc1ccccc1)=N/Nc1ccccc1 (configuration not stated)
inactive: [1]; [7] 2% | [1]; [8] -13% | [1]; at 50.0 µM 40.5% and 21.7% and 50.6% | [2]; [7] -2% | [2]; [8] -34% | [2]; at 50.0 µM -5.35% and -4.3% and 15.8% | [3]; [7] 2% | [3]; [8] -9% | [3]; at 50.0 µM 55.5% and 27.6% and 33% | [4]; [7] 5% | [4]; [8] -12% | [4]; at 50.0 µM 5.55% and -6.8% and -39.8% | [5]; [7] 5% | [5]; [8] 8% | [5]; at 50.0 µM -12.9% and -5.05% and -1.05% | [6]; [7] 20% | [6]; [8] 0% | [6]; at 50.0 µM 24.9% and 21.1% and 48.2%

O=C(N/C=C/C=C/Sc1ccccc1)OCc1ccccc1
active: [1]; [8] 97% | [2]; [8] 98% | [3]; [8] 98% | [4]; [8] 97% | [5]; [8] 99% | [6]; [8] 98%
inactive: [1]; [7] 6% | [1]; at 50.0 µM 0.05% | [2]; [7] -6% | [2]; at 50.0 µM 21.8% | [3]; [7] -20% | [3]; at 50.0 µM 38.6% | [4]; [7] 23% | [4]; at 50.0 µM -4.35% | [5]; [7] 5% | [5]; at 50.0 µM 2.2% | [6]; [7] -8% | [6]; at 50.0 µM 17.6%

CCOC(CN=c1nc(N(C)C)ss1)OCC
inactive: [1]; [7] 1% | [1]; [8] -20% | [1]; at 50.0 µM 2.75% | [2]; [7] -9% | [2]; [8] -12% | [2]; at 50.0 µM -8% | [3]; [7] 11% | [3]; [8] -19% | [3]; at 50.0 µM -3.95% | [4]; [7] -22% | [4]; [8] -24% | [4]; at 50.0 µM 7.85% | [5]; [7] -1% | [5]; [8] -9% | [5]; at 50.0 µM 43.4% | [6]; [7] -5% | [6]; [8] -7% | [6]; at 50.0 µM -15.3%

O=C1C(=Cc2c[nH]c3ccccc23)C(=O)c2ccccc21
active: [1]; [8] 93% | [2]; [8] 96% | [3]; [8] 91% | [4]; [8] 83% | [5]; [8] 95% | [6]; [8] 96%
0.1% (inactive) and 71.1% (active): [3]; at 50.0 µM
-1.65% (inactive) and 78.5% (active): [6]; at 50.0 µM
inactive: [1]; [7] 11% | [1]; at 50.0 µM -9.1% and 69.2% | [2]; [7] -24% | [2]; at 50.0 µM -6.4% and 69.5% | [3]; [7] -1% | [4]; [7] 6% | [4]; at 50.0 µM 2.15% and 32.4% | [5]; [7] 3% | [5]; at 50.0 µM -15.7% and 62.8% | [6]; [7] -1%
